This is an account of results in article PMC7862700, “An all-to-all approach to the identification of sequence-specific readers for epigenetic DNA modifications on cytosine”.

What all share (experiment): DAPPL (digital affinity profiling via proximity ligation, sequencing); 10 mM Tris-HCl pH 7.5, 50 mM NaCl, 1 mM DTT, 4% glycerol, room temperature, 30 min; GST-TFs on glutathione beads, 16-mer random dsDNA library, 0.1% formaldehyde crosslink after washing; high values mean tight binding
One experiment has as its target T1, FEV (Homo sapiens, UniProt Q99581 1-238).
T1 sequence: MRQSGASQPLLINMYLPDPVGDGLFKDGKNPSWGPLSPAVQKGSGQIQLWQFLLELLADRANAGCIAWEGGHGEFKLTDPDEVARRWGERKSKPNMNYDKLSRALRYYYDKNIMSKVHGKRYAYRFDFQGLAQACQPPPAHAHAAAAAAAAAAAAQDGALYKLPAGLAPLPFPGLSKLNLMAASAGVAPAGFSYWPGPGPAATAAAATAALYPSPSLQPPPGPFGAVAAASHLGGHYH
To be noted: protein: recombinant; tags: N-terminal GST; dsDNA, one strand shown. A digest of the protocol: (§1)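 Human transcription factors fused to GST were expressed in yeast, captured on glutathione beads, given DNA barcodes and pooled with a GST-only negative control. Pools were incubated with 200 nmole of a 16-mer random double-stranded DNA library in Tris/NaCl/DTT/glycerol buffer at room temperature for 30 min. They were then washed, crosslinked with 0.1% formaldehyde, proximity-ligated (BsaI/T4 ligase, 1 h, 37 °C), PCR-amplified and sequenced on an Illumina NextSeq500. Binding signal is each 6-mer's read frequency for a factor divided by its frequency for the GST control.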

For another experiment, the target named is ETV5 (Homo sapiens, UniProt P41161 1-510). The settings on record: protein: recombinant; tags: N-terminal GST; dsDNA, one strand shown. In short, it runs like this:
as §1

A further experiment addresses HSF1 (Homo sapiens, UniProt Q00613 1-529). To be noted: protein: recombinant; tags: N-terminal GST; chain copies: 3; dsDNA, one strand shown. In short, it runs like this: as §1
The next experiment deals with T2, SPIC (Homo sapiens, UniProt Q8N5J4 1-248).
T2 sequence: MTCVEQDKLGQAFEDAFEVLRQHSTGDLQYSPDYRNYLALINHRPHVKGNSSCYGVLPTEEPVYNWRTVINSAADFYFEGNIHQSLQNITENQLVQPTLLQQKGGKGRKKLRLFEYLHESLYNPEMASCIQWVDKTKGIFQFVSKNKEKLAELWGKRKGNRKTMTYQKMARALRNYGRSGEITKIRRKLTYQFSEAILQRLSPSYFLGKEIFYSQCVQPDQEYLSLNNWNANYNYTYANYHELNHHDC
To be noted: protein: recombinant; tags: N-terminal GST; dsDNA, one strand shown. A digest of the protocol: as §1

The next experiment has as its target ELF4 (Homo sapiens, UniProt Q99607 1-663). The settings on record: protein: recombinant; tags: N-terminal GST; dsDNA, one strand shown. A digest of the protocol: as §1
The next experiment addresses T3, ELK4 (Homo sapiens, UniProt P28324-2 1-405).
T3 sequence: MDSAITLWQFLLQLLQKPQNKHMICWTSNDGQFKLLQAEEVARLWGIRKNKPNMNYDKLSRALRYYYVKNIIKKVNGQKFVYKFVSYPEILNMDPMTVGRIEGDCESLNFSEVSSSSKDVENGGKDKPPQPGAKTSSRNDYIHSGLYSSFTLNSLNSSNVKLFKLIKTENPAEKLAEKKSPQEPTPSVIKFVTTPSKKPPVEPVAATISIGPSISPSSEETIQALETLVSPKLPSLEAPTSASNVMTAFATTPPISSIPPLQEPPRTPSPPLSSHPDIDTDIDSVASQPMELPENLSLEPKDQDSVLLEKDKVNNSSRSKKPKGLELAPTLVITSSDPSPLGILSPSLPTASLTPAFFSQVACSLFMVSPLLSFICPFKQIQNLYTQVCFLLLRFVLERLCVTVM
To be noted: protein: recombinant; tags: N-terminal GST; dsDNA, one strand shown. A digest of the protocol:
as §1

For a further experiment, the target named is T4, ETV2 (Homo sapiens, UniProt O00321 1-342).
T4 sequence: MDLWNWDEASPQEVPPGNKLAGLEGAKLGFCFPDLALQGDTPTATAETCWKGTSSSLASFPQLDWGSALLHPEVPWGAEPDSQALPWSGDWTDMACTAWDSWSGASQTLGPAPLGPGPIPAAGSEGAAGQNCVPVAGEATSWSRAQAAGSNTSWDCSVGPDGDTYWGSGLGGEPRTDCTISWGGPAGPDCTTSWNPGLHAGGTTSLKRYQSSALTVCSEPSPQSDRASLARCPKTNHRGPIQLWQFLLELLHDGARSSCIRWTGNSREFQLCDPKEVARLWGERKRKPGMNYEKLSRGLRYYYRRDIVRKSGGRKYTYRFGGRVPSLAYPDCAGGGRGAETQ
The settings on record: protein: recombinant; tags: N-terminal GST; dsDNA, one strand shown. In short, it runs like this: as §1

For another experiment, the target named is T5, ELF3 (Homo sapiens, UniProt P78545 1-371).
T5 sequence: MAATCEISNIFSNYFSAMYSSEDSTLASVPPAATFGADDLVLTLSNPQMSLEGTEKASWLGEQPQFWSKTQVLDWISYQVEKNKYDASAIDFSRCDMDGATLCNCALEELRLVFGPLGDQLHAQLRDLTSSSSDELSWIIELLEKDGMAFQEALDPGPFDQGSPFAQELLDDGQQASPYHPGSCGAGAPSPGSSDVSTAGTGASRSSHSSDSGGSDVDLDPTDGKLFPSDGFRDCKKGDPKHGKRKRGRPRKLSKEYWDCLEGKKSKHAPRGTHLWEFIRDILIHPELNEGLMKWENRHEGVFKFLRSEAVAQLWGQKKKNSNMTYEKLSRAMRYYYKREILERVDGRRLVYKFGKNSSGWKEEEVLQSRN
To be noted: protein: recombinant; tags: N-terminal GST; dsDNA, one strand shown. A digest of the protocol: as §1

The target of the next experiment is ETV1 (Homo sapiens, UniProt P50549 1-477). To be noted: protein: recombinant; tags: N-terminal GST; dsDNA, one strand shown. A digest of the protocol:
as §1

Another experiment addresses CRX (Homo sapiens, UniProt O43186 1-299). To be noted: protein: recombinant; tags: N-terminal GST; dsDNA, one strand shown. A digest of the protocol: as §1

Chain of ETV5 (P41161 whole entry): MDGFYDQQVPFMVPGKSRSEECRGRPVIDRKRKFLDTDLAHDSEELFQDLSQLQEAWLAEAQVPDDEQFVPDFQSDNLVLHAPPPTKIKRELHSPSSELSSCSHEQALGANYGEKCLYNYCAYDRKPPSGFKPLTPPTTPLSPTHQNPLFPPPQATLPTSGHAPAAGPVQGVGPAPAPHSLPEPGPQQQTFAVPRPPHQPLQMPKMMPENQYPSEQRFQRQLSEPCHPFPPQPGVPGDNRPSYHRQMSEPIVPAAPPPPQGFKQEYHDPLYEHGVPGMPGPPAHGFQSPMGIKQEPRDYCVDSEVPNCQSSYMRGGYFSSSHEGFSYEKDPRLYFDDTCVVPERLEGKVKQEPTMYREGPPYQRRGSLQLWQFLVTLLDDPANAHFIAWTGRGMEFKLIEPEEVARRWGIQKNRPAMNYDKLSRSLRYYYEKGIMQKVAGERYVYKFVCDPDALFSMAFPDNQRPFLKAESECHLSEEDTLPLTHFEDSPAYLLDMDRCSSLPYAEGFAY
Chain of ETV1 (P50549 whole entry): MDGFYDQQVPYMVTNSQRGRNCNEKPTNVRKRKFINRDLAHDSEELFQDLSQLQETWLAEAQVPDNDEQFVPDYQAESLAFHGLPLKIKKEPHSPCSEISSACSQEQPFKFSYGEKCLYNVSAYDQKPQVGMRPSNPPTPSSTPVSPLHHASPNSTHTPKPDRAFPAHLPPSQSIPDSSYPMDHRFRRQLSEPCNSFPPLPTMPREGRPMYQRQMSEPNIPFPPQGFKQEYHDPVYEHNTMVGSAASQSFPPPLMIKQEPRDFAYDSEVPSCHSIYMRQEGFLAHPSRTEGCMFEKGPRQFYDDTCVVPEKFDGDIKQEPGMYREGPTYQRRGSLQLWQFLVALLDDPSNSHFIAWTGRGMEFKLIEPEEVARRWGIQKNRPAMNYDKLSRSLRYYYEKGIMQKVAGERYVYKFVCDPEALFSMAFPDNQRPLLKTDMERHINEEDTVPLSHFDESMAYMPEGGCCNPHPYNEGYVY
Chain of HSF1 (Q00613 whole entry): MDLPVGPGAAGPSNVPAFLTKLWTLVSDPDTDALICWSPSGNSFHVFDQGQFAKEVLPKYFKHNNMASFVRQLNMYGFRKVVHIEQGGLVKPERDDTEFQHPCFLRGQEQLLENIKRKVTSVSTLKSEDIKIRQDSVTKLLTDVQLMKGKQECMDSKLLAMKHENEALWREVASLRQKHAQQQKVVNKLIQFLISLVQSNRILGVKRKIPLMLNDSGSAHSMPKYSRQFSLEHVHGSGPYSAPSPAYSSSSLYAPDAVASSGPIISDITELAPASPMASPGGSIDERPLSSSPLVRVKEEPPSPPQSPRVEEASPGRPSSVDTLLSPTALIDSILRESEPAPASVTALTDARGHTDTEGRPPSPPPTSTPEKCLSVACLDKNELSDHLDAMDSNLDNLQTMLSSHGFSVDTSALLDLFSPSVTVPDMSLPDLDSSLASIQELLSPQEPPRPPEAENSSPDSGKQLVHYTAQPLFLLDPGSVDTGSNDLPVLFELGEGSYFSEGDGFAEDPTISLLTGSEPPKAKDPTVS
Chain of ELF4 (Q99607 whole entry): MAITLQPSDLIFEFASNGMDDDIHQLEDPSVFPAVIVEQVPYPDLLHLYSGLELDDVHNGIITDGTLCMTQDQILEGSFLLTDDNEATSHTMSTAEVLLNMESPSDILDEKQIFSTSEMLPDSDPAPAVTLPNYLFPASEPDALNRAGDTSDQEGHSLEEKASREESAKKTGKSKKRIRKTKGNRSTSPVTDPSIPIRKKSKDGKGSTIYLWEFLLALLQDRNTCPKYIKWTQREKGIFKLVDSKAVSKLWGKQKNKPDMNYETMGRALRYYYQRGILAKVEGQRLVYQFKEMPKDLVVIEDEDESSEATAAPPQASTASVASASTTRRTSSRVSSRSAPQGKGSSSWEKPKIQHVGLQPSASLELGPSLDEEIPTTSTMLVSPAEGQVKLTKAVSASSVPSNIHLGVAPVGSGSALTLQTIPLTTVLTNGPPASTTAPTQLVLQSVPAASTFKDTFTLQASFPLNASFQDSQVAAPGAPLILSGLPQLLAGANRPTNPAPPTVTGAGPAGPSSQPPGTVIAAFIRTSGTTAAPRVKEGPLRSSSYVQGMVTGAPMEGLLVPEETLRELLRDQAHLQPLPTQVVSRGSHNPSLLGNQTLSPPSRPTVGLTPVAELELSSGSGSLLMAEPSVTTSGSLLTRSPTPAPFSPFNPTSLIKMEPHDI
Chain of CRX (O43186 whole entry): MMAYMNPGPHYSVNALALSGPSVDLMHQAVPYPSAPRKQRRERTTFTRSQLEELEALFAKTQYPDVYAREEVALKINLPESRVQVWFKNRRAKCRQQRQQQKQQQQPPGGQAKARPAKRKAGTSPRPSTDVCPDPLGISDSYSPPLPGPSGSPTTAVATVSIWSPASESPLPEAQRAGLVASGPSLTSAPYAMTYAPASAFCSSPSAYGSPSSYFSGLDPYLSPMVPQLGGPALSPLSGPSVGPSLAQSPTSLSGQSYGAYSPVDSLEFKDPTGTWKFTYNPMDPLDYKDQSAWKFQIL

For CACTGC, the binding signal with FEV was 1.38 fold enrichment (6-mer frequency, TF over GST control); with ETV5, 1.37 fold enrichment (6-mer frequency, TF over GST control); in the experiment with HSF1 it was 1.04 fold enrichment (6-mer frequency, TF over GST control); in the experiment with SPIC, 1.46 fold enrichment (6-mer frequency, TF over GST control); in the experiment with ELF4, 1.32 fold enrichment (6-mer frequency, TF over GST control); with ELK4 it was 1.43 fold enrichment (6-mer frequency, TF over GST control). The binding signal with ETV2 was 1.28 fold enrichment (6-mer frequency, TF over GST control); with ELF3, 1.15 fold enrichment (6-mer frequency, TF over GST control); with ETV1, 1.36 fold enrichment (6-mer frequency, TF over GST control).

Turning to CCCTCA, the binding signal with FEV was 1.24 fold enrichment (6-mer frequency, TF over GST control); in the experiment with ETV5 it was 1.18 fold enrichment (6-mer frequency, TF over GST control); with HSF1, 1.03 fold enrichment (6-mer frequency, TF over GST control); with SPIC it was 1.06 fold enrichment (6-mer frequency, TF over GST control); with ELF4 it was 1.28 fold enrichment (6-mer frequency, TF over GST control); in the experiment with ELK4, 1.11 fold enrichment (6-mer frequency, TF over GST control). Also, the binding signal is 1.29 fold enrichment (6-mer frequency, TF over GST control) in the experiment with ETV2; 1.17 fold enrichment (6-mer frequency, TF over GST control) with ELF3; 1.19 fold enrichment (6-mer frequency, TF over GST control) with ETV1.

Take GTTCCA: the binding signal is 1.01 fold enrichment (6-mer frequency, TF over GST control) with FEV; 1.05 fold enrichment (6-mer frequency, TF over GST control) with ETV5; 1.79 fold enrichment (6-mer frequency, TF over GST control) with HSF1; 1.21 fold enrichment (6-mer frequency, TF over GST control) in the experiment with SPIC; 1.13 fold enrichment (6-mer frequency, TF over GST control) with ELF4; 1.14 fold enrichment (6-mer frequency, TF over GST control) in the experiment with ELK4. Moreover, the binding signal with ETV2 is 1.06 fold enrichment (6-mer frequency, TF over GST control); with ELF3 it was 1.12 fold enrichment (6-mer frequency, TF over GST control); in the experiment with ETV1, 1.06 fold enrichment (6-mer frequency, TF over GST control).

Turning to GATGAA, the binding signal with FEV is 1.13 fold enrichment (6-mer frequency, TF over GST control); with ETV5, 1.13 fold enrichment (6-mer frequency, TF over GST control); in the experiment with HSF1 it was 1.21 fold enrichment (6-mer frequency, TF over GST control); in the experiment with SPIC, 1.11 fold enrichment (6-mer frequency, TF over GST control); with ELF4, 1.2 fold enrichment (6-mer frequency, TF over GST control); with ELK4 it was 1.21 fold enrichment (6-mer frequency, TF over GST control). Also, the binding signal with ETV2 is 1.13 fold enrichment (6-mer frequency, TF over GST control); with CRX, 1.22 fold enrichment (6-mer frequency, TF over GST control); with ETV1 it was 1.27 fold enrichment (6-mer frequency, TF over GST control).

GAAGTA: the binding signal was 2.05 fold enrichment (6-mer frequency, TF over GST control) with FEV; 2.16 fold enrichment (6-mer frequency, TF over GST control) with ETV5; 1.02 fold enrichment (6-mer frequency, TF over GST control) with HSF1; 2.19 fold enrichment (6-mer frequency, TF over GST control) with SPIC; 1.74 fold enrichment (6-mer frequency, TF over GST control) in the experiment with ELF4; 1.71 fold enrichment (6-mer frequency, TF over GST control) in the experiment with ELK4. Besides, the binding signal is 1.89 fold enrichment (6-mer frequency, TF over GST control) with ETV2; 2.08 fold enrichment (6-mer frequency, TF over GST control) in the experiment with ELF3; 2.11 fold enrichment (6-mer frequency, TF over GST control) with ETV1.

For the sequence CGCGTC, the binding signal with FEV is 1.2 fold enrichment (6-mer frequency, TF over GST control); with ETV5, 1.06 fold enrichment (6-mer frequency, TF over GST control); with HSF1, 1.02 fold enrichment (6-mer frequency, TF over GST control); with SPIC it was 1.39 fold enrichment (6-mer frequency, TF over GST control); in the experiment with ELF4 it was 1.19 fold enrichment (6-mer frequency, TF over GST control); in the experiment with ELK4 it was 1.48 fold enrichment (6-mer frequency, TF over GST control). Also, the binding signal with ETV2 is 1.35 fold enrichment (6-mer frequency, TF over GST control); with ELF3, 1.44 fold enrichment (6-mer frequency, TF over GST control); with ETV1 it was 1.22 fold enrichment (6-mer frequency, TF over GST control).

For the sequence TGAAAA, the binding signal in the experiment with FEV is 1.06 fold enrichment (6-mer frequency, TF over GST control); in the experiment with ETV5 it was 1.02 fold enrichment (6-mer frequency, TF over GST control); with HSF1 it was 1.14 fold enrichment (6-mer frequency, TF over GST control); with SPIC, 1.11 fold enrichment (6-mer frequency, TF over GST control); with ELF4, 1.11 fold enrichment (6-mer frequency, TF over GST control); with ELK4, 1.08 fold enrichment (6-mer frequency, TF over GST control). The binding signal with ETV2 was 1.08 fold enrichment (6-mer frequency, TF over GST control); with ELF3 it was 1.08 fold enrichment (6-mer frequency, TF over GST control); with ETV1, 1.01 fold enrichment (6-mer frequency, TF over GST control).
